Compound activity as filed in PubChem BioAssay.
This excerpt belongs to a sample that is enriched for hits.
GIRK2 activator: Activators of human GIRK2-containing channels | P48051 | activation (% efficacy), % for hits at 37.5 µM | AID 1259324 | 34,000 tested, under 10 active | HEK293 GIRK2/NPY4 cells, thallium flux fluorescence;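 active means primary screen hit, no activity in plain HEK293 cells, and in GIRK2-only cells above 5% efficacy rising with concentration; inactive means the rest, including fluorescent compounds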;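 further: efficacy is normalized control-subtracted fluorescence 15 s after thallium addition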
Target sequence (P48051 whole entry, looked up): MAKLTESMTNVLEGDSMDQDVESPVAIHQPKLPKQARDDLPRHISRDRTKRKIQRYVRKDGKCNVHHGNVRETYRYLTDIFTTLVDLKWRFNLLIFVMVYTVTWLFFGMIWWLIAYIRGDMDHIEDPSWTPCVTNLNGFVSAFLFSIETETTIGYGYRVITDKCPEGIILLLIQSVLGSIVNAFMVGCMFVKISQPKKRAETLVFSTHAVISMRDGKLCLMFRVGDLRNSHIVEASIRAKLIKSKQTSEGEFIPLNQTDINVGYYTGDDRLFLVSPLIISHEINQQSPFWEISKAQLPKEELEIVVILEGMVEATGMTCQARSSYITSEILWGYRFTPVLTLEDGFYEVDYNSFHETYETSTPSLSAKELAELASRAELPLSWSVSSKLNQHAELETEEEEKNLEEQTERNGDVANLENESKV
AMPAR-TARP mod: modulates AMPAR-stargazin complexes; O88602+P19491; HEK293 GluA2+stargazin, membrane potential dye (FDSS), glutamate EC50; hits were called plate by plate, in both directions; calls only at 30 µM; hit rate 3.5% among 40,000; AID 1259245;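 active means any of four per-well response measures lying three or more SD from its plate-wide compound average, in either direction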
Large screens that a line does not name were inactive.

CCNc1cc(NCCNC(=O)c2ncccn2)nc(C)n1	AMPAR-TARP mod active
COc1ccc(C(=O)N2CCC3(CC2)C(=O)N(C)C(=O)N3C)cc1OC	none
Cn1c(=O)[nH]c(=O)c2c1nc(N1CCC(C(N)=O)CC1)n2CCCc1ccccc1	none (no result: GIRK2 activator)
COc1cc(-c2ccc(SCC(=O)Nc3ccc(C(C)=O)cc3)nn2)cc(OC)c1OC	none
CCOC(=O)C1C(=O)CC(C)(O)C(C(=O)OCC)C1c1cccs1 (stereo not given)	none
CCCNC(=O)CCCCn1c(=O)c2ccccc2n(CC(=O)NCc2ccc(F)cc2)c1=O	AMPAR-TARP mod active
CC(C)OC(=O)C1(C(=O)OC(C)C)CC2(COC(c3ccccc3)OC2)C1	AMPAR-TARP mod active
COc1cccc(-c2nnc3ccc(OCCNC(=O)Nc4cccc(C)c4)nn23)c1	none
NC(=O)c1ccsc1NC(=O)C1CCN(S(=O)(=O)c2ccc(Cl)cc2)CC1	AMPAR-TARP mod active
Cn1nc(-c2cccc(NS(=O)(=O)c3cccs3)c2)ccc1=O	none
Cc1ccc(S(=O)(=O)NCCn2nc(-c3ccc(Cl)cc3)ccc2=O)cc1C	none (no result: GIRK2 activator)
O=C(Cc1ccc(NC(=O)C23CC4CC(CC(C4)C2)C3)cc1)NC1CC1	none
O=C(NCCCn1nc(-c2ccc(F)cc2)ccc1=O)Nc1cccs1	none
Cc1cccc(-n2nnnc2SC(C)C(=O)Nc2cc(C)on2)c1 (stereo not given)	none (no result: GIRK2 activator)
COc1ccc(S(=O)(=O)NCCOc2ccc(-c3ccc(C)cc3)nn2)cc1OC	none
CC(C)S(=O)(=O)c1ccc(C(=O)Nc2ccccc2C#N)cc1	none
O=C(NNC(=O)C1CC1)c1ccc(=O)n(Cc2ccccc2)c1	none
CCc1ccccc1NC(=O)CN(c1ccc(C)cc1)S(=O)(=O)c1ccsc1C(=O)OC	AMPAR-TARP mod active
CC(C)(C)C(=O)Nc1sc(SCC(=O)NC2CC2)nc1-c1ccccc1	none
CN1CCOc2ccc(NS(=O)(=O)c3ccccc3)cc2C1=O	AMPAR-TARP mod active (no result: GIRK2 activator)
COc1ccc(C(=O)Nc2ccc3c(c2)CCC(=O)N3C)cc1	none (no result: GIRK2 activator)
CCN1C(=O)N(c2cc(C)ccc2C)C2CS(=O)(=O)CC21 (stereo not given)	none
COC(=O)Cc1c(C)c2ccc(OCC(=O)c3ccc(-c4ccccc4)cc3)cc2oc1=O	none (no result: GIRK2 activator)
COC(=O)c1scc(-c2ccccc2)c1S(=O)(=O)N1CCN(c2ncccn2)CC1	none (no result: GIRK2 activator)
Cc1cc(C)c2c(n1)nn1c(NCCCN(C)C)cc(C)nc21	AMPAR-TARP mod active
COc1ccc(CNc2oc(-c3ccc(S(=O)(=O)N4CCCC(C)C4)cc3)nc2C#N)cc1 (stereo not given)	none
CCOC(=O)CN1CCN(c2nc3c(c(=O)[nH]c(=O)n3C)n2CCc2ccccc2)CC1	AMPAR-TARP mod active (no result: GIRK2 activator)
O=C(CCc1csc(NS(=O)(=O)c2ccccc2)n1)Nc1nc2ccccc2s1	none
CCOC(=O)c1ccc(S(=O)(=O)NCCOc2ccc(-c3ccc(OC)cc3)nn2)cc1	none
COC(=O)/C=C1\S/C(=N/Nc2nc(C)cc(C)n2)N(c2ccccc2)C1=O	none (no result: AMPAR-TARP mod)
Cc1ccc(S(=O)(=O)/C(C#N)=C/N2CCN(Cc3ccccc3)CC2)cc1C	AMPAR-TARP mod active
C=CCn1c(=O)c2c(nc3n2CC(C)CN3c2ccc(Oc3ccccc3)cc2)n(C)c1=O (stereo not given)	none (no result: GIRK2 activator)
COC(=O)c1ccc(NC(=O)C(=O)NCC2CCN(C(=O)OC)CC2)cc1	none
COC(=O)C(C)n1c(C)c(C)n2c3c(=O)n(C)c(=O)n(C)c3nc12 (stereo not given)	AMPAR-TARP mod active
CCCn1c(=O)c2c(nc3n2CC(C)CN3c2ccccc2OC)n(C)c1=O (stereo not given)	AMPAR-TARP mod active (no result: GIRK2 activator)
O=C(CSCc1ccccc1)NCC1CCN(C(=O)/C=C/c2ccco2)CC1	none
Cn1ccc(C(=O)N(Cc2cccnc2)c2nc3c(Cl)cccc3s2)n1	none
CCOC(=O)N1CCc2nc(NC(C)=O)sc2C1	none
CCN(C(=O)Cn1cc(-c2ccccc2)c(N2CCOCC2)n1)c1cccc(C)c1	AMPAR-TARP mod active
O=C(c1ccc2c(c1)OCCO2)N(Cc1ccncc1)c1nc2c(F)cccc2s1	none
O=S(=O)(Cc1cccc(F)c1)NCC(O)c1ccc(C(F)(F)F)cc1 (stereo not given)	AMPAR-TARP mod active
O=C(NCCCn1cccc1)c1ccccc1	AMPAR-TARP mod active
Cc1ccc(S(=O)(=O)Nc2ccc3c(c2)CCC(=O)N3Cc2ccccc2)cc1	none (no result: GIRK2 activator)
COc1ccc(Cl)cc1C(=O)Nc1sc(SCC(N)=O)nc1-c1ccccc1	none
O=C(CN1CCC(c2nnc(-c3ccc(F)cc3)o2)CC1)NCc1ccccc1Cl	none
Cc1ccc(S(=O)(=O)/C(C#N)=C/N2CCN(Cc3ccc4c(c3)OCO4)CC2)cc1C	none
COc1ccc(S(=O)(=O)NCC2CCN(Cc3cc(C)oc3C)CC2)c(C)c1	none (no result: AMPAR-TARP mod)
O=C1S/C(=C\c2cccc([N+](=O)[O-])c2)C(=O)N1c1ccc(F)cc1	AMPAR-TARP mod active
CS(=O)(=O)N1CCC(CNC(=O)c2cnc3ccccc3n2)CC1	none
CCCCN1CC(c2nc3ccccc3n2CCOC)CC1=O (stereo not given)	none (no result: GIRK2 activator)
O=C(NCc1ccncc1)C(=O)Nc1ccc(F)c([N+](=O)[O-])c1	none
CN(C)C(CNC(=O)C1(c2ccc(Cl)cc2)CCCC1)c1ccsc1 (stereo not given)	AMPAR-TARP mod active
COc1ccc(OC)c2sc(N(CC3CCCO3)C(=O)c3cc4ccccc4o3)nc12 (stereo not given)	none (no result: GIRK2 activator)
CCOc1ccccc1NC(=O)c1ccc(=O)n(Cc2ccccc2Cl)c1	AMPAR-TARP mod active
COc1ccc(-c2csc(NC(=O)c3ccc(S(=O)(=O)C(C)C)cc3)n2)cc1OC	none (no result: GIRK2 activator)
COc1cccc(C(CNC(=O)C(=O)NCc2ccccc2OC)N2CCOCC2)c1 (stereo not given)	none
COc1ccc(-c2nnc3ccc(OCCNC(=O)Nc4cccs4)nn23)cc1OC	AMPAR-TARP mod active
CCOc1ccc(NC(=O)Cn2cc(OC)c(=O)cc2CSc2nc(C)cs2)cc1	none
COc1cc(-c2nnc(NC(=O)c3cc(C)nn3C)o2)cc(OC)c1OC	none (no result: GIRK2 activator)
COc1ccc(C(=O)Nc2ccc([N+](=O)[O-])cn2)cc1OC	AMPAR-TARP mod active (no result: GIRK2 activator)
COc1cccc(OC)c1C(=O)NCC(c1cccs1)N1CCOCC1 (stereo not given)	none
O=C(NCCn1nc(-c2cccs2)ccc1=O)NCc1ccccc1	none
CC1=C(C(=O)Nc2cccc(C(F)(F)F)c2)C(c2ccc(F)cc2)C2=C(CCCC2=O)N1 (stereo not given)	none (no result: GIRK2 activator)
COc1ccccc1CCNC(=O)CC1CCCCN1S(=O)(=O)c1ccc(Cl)cc1 (stereo not given)	AMPAR-TARP mod active (no result: GIRK2 activator)
CC(C)S(=O)(=O)c1ccc(CC(=O)N2CCC(c3cccs3)CC2)cc1	none
Cc1ccc(S(=O)(=O)NCCn2nc(C)c(Cl)c2C)cc1C	AMPAR-TARP mod active
CCC1CCCCN1S(=O)(=O)c1ccc(N)cc1 (stereo not given)	none (no result: GIRK2 activator)
O=C(CS(=O)(=O)Cc1ccccc1)Nc1nc(-c2ccccc2)c(C(=O)c2ccccc2)s1	none
Cc1nc2ccccn2c1C(=O)Nc1ccc2c(c1)N(S(=O)(=O)c1ccc(F)cc1)CCC2	none
CC(c1ccccc1)N1C(=O)C(O)=C(C(=O)C2CC2)C1c1ccccc1 (stereo not given)	none
O=C(Nc1cc2c3c(c1)CC(=O)N3CCC2)c1cnccn1	AMPAR-TARP mod active
